The values that follow come from PubChem BioAssay (NCATS).

Each structure is given as a SMILES string. Records with an inconclusive call do not appear. Activity calls are given as the source filed them. Calls follow the shape of the dose curve; as a rule, active = well fitted curve in the direction sought with a large enough effect; inconclusive = small, poorly fitted or top-dose-only effect, or another doubt; inactive = no such curve, though single readings can be large; an effect the other way counts as inactive or inconclusive.

Test [1] addresses Phospholipid hydroperoxide glutathione peroxidase GPX4 (Homo sapiens) (UniProt P36969). Nature of the test: Primary qHTS Assay for Inhibitors of Recombinant Selenoprotein Glutathione Peroxidase 4 (GPX4) (AID 1845192). Also: nearly all actives have a fitted effect of over 65% in size. To be noted: recombinant GPX4, GR-coupled NADPH fluorescence, 15 min; series mostly up to 50 µM. The method in brief: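 Steps: GPX4 plus compound, 30 min RT; add GR/GSH/NADPH master mix; start with cumene hydroperoxide; read 340/450 nm fluorescence at 0 and 15 min. Finals were 200 nM GPX4, 1 mM GSH, 0.5 mM CHP, 0.5 mM NADPH, 100 nM GR.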

Test [2] deals with Luciferin 4-monooxygenase (Photinus pyralis) (UniProt P08659). Put plainly: Primary firefly luciferase (FLuc) qHTS assay for identification of artifact compounds. (AID 1845220). Also: nearly all actives have a fitted effect of over 60% in size. To be noted: purified firefly luciferase, luminescence, 5 min; series mostly up to 54.1 µM. In outline:
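D-luciferin and ATP (10 uM each, final) in Tris acetate buffer pH 7.6 were incubated with compounds for 15 min at room temperature. The reaction was started with 10 nM Photinus pyralis luciferase and luminescence read after 5 min. Percent inhibition was fitted to a 4-parameter Hill equation.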
Background: Quantitative high-throughput screening tests each substance at several concentrations.

Test [3] is described as follows: Primary fluorescence-based thiol-reactive (MSTI) qHTS assay for identification of artifact compounds. (AID 1845221). Also: nearly all actives have a fitted effect of over 65% in size. Also: potency is read from the fitted curve at half-maximal effect. To be noted: MSTI thiol-reactivity probe, 1 h; series mostly up to 53.8 µM. In outline: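 Compounds were incubated 1 h at room temperature in the dark with the MSTI probe (4 uM) in PBS pH 7.4, 2% DMSO. Signals were normalized between Acetyl-MSTI and MSTI.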

Test [4] concerns Nanoluciferase (engineered Oplophorus gracilirostris luciferase). Put plainly: Primary Nanoluciferase (NLuc) qHTS assay for identification of artifact compounds. (AID 1845222). The note with it: NLuc-conditioned medium, Nano-Glo luminescence, 5 min; series mostly up to 54.1 µM. In outline: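 Diluted conditioned medium from NLuc-expressing S16 cells treated with compounds for 15 min at room temperature, then Nano-Glo substrate added; luminescence read after 5 min. Percent inhibition versus no-enzyme and DMSO controls fitted to 4-parameter Hill equation.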

Chain of Phospholipid hydroperoxide glutathione peroxidase GPX4 (Homo sapiens) (P36969 whole entry, looked up): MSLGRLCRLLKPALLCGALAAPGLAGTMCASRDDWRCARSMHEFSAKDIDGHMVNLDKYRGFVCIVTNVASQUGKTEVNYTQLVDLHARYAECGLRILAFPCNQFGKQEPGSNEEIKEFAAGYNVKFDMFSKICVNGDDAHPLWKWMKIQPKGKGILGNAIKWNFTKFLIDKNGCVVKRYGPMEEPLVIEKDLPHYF

As for `Fc1ccc(N2CCCCC2)c(NC(=S)c2ccncc2)c1`, the Potency result in test [1], in test [2], in test [3] and in test [4] was “inactive” throughout.
As for `Cc1ccc(C)c(-c2cc(C(F)(F)F)nn2-c2ccc(S(N)(=O)=O)cc2)c1`, the Potency result in test [1], in test [2], in test [3] and in test [4] was “inactive” each time.
`O=C(Nc1ccc(-c2ccnc(Nc3ccc(N4CCOCC4)cc3)n2)cc1)C1CCCN1` (configuration not stated): the Potency result in test [1], in test [2] and in test [4] was “inactive” throughout. In addition, in test [3], the Potency was 11.9 µM (active).
`C=CC(=O)N1CCN(C(=O)CNc2cc(-c3ccccc3Cl)c(Cl)cc2OC)CC1`: the Potency result in test [1], in test [2] and in test [4] was “inactive” in each case.
For `CN(C)C(CCOc1cccc2ccccc12)c1ccccc1` (configuration not stated), the Potency entry in test [1], in test [2] and in test [4] was “inactive” in each case.
`CC(OC1OCCN(Cc2n[nH]c(=O)[nH]2)C1c1ccc(F)cc1)c1cc(C(F)(F)F)cc(C(F)(F)F)c1` (configuration not stated): the Potency entry in test [1], in test [2], in test [3] and in test [4] was “inactive” throughout.
With `CC[C@@H](Nc1c(Nc2cccc(C(=O)N(C)C)c2O)c(=O)c1=O)c1cc(C(C)C)co1`, the Potency result in test [1], in test [2] and in test [4] was “inactive” throughout.
As to `CN(C)CCC(CSc1ccccc1)Nc1ccc(S(=O)(=O)NC(=O)c2ccc(N3CCN(Cc4ccccc4-c4ccc(Cl)cc4)CC3)cc2)cc1[N+](=O)[O-]` (configuration not stated), the Potency entry in test [1], in test [2] and in test [4] was “inactive” in each case. Also, the Potency in test [3] is 2.12 µM (active).
Turning to `Cc1cccc(N2CCN(C(=O)c3cc(S(=O)(=O)N(C)C)ccc3N3CCCC3)CC2)c1C`, the Potency result in test [1], in test [2], in test [3] and in test [4] was “inactive” throughout.
For `CCCC(=O)C1(c2ccccc2)CCN(C(=O)[C@@H](Cc2ccc(OC)cc2)NC(=O)[C@@H](N)Cc2cncn2C)CC1`, the Potency entry in test [1], in test [2], in test [3] and in test [4] was “inactive” in each case.
